Experimental data from the supplement of paper PMC10849652.
Targets with a hit are over-represented here; the source holds about 7,900 in all. About 0.6% of all pairs of compound and target were hits. Unmarked numbers belong to inactive results.

Columns and labels:
Test in all cases: log2 fold change, soluble protein after heating vs DMSO (PISA); higher = thermal stabilisation; K562 cells, 10 uM, 30 min; active = over 0.2 and 3.5 SD of the protein, either way, in both replicates (recomputed)
[1] = compound: CC1=C(C=C(C=C1)NC(=O)C2=CC(=CC=C2)C(C)(C)C#N)NC3=CC4=C(C=C3)N=CN(C4=O)C
Procedure, shortened: (§1)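 K562 cells at 2×10^6 cells/mL were treated with 10 μM compound for 30 min. Aliquots were heated for 3 min across 48°C-58°C, pooled, and extracted in PBS with 0.5% NP-40 at 4°C; soluble protein was the supernatant after 21,000xg for 90 min. Soluble protein was quantified by TMTpro 16plex LC-MS/MS with channel sums equalised, and reported as log2 fold change in thermal stability against DMSO controls, with values from duplicates.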

[2] = compound: CC1=C(C=C(C=C1)NC(=O)C2=CC(=CC=C2)N(C)C)NC(=O)C3=CC=C(C=C3)O
Procedure, shortened: as §1

[3] = compound: CC1=CC=C(C=C1)SC2=C3C=C(SC3=CN=C2)C(=O)N
Procedure, shortened: as §1

[4] = compound: CC1=NC(=CC=C1)C2=C(N=C(N2)C(C)(C)C)C3=CC4=NC=CN=C4C=C3
Procedure, shortened: as §1

Nexturastat A = compound: CCCCN(Cc1ccc(C(=O)NO)cc1)C(=O)Nc1ccccc1 [Nexturastat A]
Procedure, shortened: as §1

vemurafenib = compound: CCCS(=O)(=O)Nc1ccc(F)c(C(=O)c2c[nH]c3ncc(-c4ccc(Cl)cc4)cc23)c1F [vemurafenib]
Procedure, shortened: as §1

[5] = compound: CCCS(=O)(=O)Nc1ccc(F)c(C(=O)c2c[nH]c3ncc(Cl)cc23)c1F
Procedure, shortened: as §1

[6] = compound: CCCc1cc(C)[nH]c(=O)c1CNC(=O)c1cc(-c2ccnc(N3CCN(C)CC3)c2)cc2c1cnn2C(C)C
Procedure, shortened: as §1

givinostat = compound: CCN(CC)Cc1ccc2cc(COC(=O)Nc3ccc(C(=O)NO)cc3)ccc2c1 [givinostat]
Procedure, shortened: as §1

barasertib = compound: CCN(CCCOc1ccc2c(Nc3cc(CC(=O)Nc4cccc(F)c4)[nH]n3)ncnc2c1)CCOP(=O)(O)O [barasertib]
Procedure, shortened: as §1

[7] = compound: CC[C@@H]1C(=O)N(C)c2cnc(Nc3ccc(C(=O)NC4CCN(C)CC4)cc3OC)nc2N1C1CCCC1
Procedure, shortened: as §1

volasertib = compound: CC[C@@H]1C(=O)N(C)c2cnc(Nc3ccc(C(=O)N[C@H]4CC[C@H](N5CCN(CC6CC6)CC5)CC4)cc3OC)nc2N1C(C)C [volasertib]
Procedure, shortened: as §1

[8] = compound: CC[C@H](C)N1C=C(C2=C(C=C(C=C21)C3=CN=C(C=C3)N4CCNCC4)C(=O)NCC5=C(C=C(NC5=O)C)C)C
Procedure, shortened: as §1

epoxomicin = compound: CC[C@H](C)[C@@H](C(=O)N[C@@H]([C@@H](C)O)C(=O)N[C@@H](CC(C)C)C(=O)[C@]1(CO1)C)NC(=O)[C@H]([C@@H](C)CC)N(C)C(=O)C [epoxomicin]
Procedure, shortened: as §1

[9] = compound: CCn1c(C(=O)N(C2CC2)C2CC2)cc2c3c(ncn3C)c(Nc3cc(C)n(C)n3)nc21
Procedure, shortened: as §1

[10] = compound: CCn1cc(-c2ccnc3[nH]c(-c4cccc(CN(C)C)c4)cc23)c(-c2ccc(NC(=O)N(C)C)cc2)n1
Procedure, shortened: as §1

[11] = compound: CN(C)CC(=O)Nc1ccc2[nH]c(=O)c3ccccc3c2c1
Procedure, shortened: as §1

rosiglitazone = compound: CN(CCOC1=CC=C(C=C1)C[C@H]2C(=O)NC(=O)S2)C3=CC=CC=N3 (racemic) [rosiglitazone]
Procedure, shortened: as §1

[12] = compound: CN1C2=C(C3=C1C(=O)N(N=C3)CC4=CC(=CC=C4)N)SC(=C2)S(=O)C
Procedure, shortened: as §1

[13] = compound: CN1CCC(CNc2ccc3ncc(-c4cccc(OC(F)(F)F)c4)n3n2)CC1
Procedure, shortened: as §1

UniProt Q9P253, sequence (Q9P253 whole entry, looked up): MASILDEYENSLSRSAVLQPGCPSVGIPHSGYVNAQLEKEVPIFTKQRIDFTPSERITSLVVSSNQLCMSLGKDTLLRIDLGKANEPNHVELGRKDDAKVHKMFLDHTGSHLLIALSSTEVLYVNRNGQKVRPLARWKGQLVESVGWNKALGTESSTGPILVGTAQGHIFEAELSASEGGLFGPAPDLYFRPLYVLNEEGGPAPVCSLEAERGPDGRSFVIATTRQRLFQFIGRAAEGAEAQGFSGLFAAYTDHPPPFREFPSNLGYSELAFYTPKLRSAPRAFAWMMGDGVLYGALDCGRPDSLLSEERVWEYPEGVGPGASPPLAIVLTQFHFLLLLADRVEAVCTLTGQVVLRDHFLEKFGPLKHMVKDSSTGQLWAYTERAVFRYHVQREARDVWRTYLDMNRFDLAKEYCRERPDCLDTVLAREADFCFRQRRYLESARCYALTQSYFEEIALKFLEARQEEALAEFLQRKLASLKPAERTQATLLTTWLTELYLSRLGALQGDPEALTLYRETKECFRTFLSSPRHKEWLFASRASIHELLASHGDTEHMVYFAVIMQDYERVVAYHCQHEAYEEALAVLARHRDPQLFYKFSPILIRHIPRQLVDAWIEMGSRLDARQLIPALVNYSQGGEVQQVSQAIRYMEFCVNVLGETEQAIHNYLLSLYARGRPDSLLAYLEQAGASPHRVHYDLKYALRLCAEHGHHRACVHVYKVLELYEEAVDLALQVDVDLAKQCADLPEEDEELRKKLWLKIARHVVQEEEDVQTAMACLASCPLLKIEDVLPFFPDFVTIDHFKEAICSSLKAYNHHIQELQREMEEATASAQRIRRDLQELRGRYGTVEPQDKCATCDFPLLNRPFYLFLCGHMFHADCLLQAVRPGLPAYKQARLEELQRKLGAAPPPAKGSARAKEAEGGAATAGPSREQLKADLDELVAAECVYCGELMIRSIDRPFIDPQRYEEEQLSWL
UniProt A0PJW6, sequence (A0PJW6 whole entry, looked up): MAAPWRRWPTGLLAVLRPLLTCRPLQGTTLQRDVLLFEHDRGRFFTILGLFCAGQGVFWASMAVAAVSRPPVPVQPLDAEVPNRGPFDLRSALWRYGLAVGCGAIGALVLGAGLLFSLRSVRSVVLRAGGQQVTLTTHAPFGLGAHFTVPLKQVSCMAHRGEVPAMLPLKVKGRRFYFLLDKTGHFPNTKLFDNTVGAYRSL
UniProt Q9NX61, sequence (Q9NX61 whole entry, looked up): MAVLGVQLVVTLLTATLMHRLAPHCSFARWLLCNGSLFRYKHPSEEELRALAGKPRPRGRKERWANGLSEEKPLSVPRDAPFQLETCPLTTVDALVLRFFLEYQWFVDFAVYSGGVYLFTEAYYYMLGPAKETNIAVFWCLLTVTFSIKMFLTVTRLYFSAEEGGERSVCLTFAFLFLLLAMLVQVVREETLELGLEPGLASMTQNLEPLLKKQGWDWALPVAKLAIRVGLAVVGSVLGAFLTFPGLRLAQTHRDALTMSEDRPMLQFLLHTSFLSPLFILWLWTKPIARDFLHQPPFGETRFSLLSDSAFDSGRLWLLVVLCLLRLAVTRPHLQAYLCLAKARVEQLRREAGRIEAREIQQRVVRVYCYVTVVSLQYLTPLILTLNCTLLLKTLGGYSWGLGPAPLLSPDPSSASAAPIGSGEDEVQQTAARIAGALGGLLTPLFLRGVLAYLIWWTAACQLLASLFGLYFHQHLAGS
UniProt Q9UBK9, sequence (Q9UBK9 whole entry, looked up): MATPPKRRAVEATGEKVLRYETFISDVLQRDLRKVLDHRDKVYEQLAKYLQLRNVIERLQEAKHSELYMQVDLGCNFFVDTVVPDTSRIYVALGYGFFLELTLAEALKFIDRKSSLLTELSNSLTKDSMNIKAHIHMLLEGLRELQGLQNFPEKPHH
UniProt O43617, sequence (O43617 whole entry, looked up): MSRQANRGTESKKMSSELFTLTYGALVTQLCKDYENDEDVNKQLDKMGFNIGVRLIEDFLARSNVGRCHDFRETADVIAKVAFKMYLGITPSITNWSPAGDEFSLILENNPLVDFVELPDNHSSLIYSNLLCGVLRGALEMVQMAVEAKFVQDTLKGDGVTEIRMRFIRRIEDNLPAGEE
UniProt Q9Y3C0, sequence (Q9Y3C0 whole entry, looked up): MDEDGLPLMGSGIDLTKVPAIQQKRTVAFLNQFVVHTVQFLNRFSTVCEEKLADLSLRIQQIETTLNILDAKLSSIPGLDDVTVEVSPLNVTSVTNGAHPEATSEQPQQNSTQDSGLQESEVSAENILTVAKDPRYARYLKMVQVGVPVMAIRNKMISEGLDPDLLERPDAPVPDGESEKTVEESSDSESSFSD
UniProt Q9UL33, sequence (Q9UL33 whole entry, looked up): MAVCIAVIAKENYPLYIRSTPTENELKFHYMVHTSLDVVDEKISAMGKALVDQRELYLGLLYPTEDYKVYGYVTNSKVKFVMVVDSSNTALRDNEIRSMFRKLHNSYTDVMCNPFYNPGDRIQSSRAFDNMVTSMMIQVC
UniProt Q6ZXV5, sequence (Q6ZXV5 whole entry, looked up): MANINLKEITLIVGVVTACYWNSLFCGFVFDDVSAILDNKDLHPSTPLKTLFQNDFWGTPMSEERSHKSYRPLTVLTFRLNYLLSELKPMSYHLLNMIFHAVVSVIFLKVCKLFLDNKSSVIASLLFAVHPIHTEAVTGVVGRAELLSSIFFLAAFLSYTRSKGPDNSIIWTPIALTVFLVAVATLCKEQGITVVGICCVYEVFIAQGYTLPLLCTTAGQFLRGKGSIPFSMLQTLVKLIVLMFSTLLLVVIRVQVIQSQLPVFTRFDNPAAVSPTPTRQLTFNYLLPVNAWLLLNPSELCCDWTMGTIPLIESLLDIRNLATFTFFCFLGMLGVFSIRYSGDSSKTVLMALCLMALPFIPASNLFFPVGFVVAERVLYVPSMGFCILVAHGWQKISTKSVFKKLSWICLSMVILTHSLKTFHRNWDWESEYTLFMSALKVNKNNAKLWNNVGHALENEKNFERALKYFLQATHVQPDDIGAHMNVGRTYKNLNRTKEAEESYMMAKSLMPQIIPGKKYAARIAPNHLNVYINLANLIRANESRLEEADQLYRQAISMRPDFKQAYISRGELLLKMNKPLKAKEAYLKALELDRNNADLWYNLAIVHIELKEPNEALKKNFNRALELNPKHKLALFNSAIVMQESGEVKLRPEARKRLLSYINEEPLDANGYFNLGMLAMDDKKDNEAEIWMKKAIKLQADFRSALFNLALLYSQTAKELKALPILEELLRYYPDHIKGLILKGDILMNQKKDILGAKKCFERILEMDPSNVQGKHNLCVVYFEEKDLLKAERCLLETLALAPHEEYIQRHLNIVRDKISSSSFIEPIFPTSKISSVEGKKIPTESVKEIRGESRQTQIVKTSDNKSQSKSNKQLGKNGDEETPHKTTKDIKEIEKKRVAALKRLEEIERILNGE
UniProt Q8NDZ6, sequence (Q8NDZ6 whole entry, looked up): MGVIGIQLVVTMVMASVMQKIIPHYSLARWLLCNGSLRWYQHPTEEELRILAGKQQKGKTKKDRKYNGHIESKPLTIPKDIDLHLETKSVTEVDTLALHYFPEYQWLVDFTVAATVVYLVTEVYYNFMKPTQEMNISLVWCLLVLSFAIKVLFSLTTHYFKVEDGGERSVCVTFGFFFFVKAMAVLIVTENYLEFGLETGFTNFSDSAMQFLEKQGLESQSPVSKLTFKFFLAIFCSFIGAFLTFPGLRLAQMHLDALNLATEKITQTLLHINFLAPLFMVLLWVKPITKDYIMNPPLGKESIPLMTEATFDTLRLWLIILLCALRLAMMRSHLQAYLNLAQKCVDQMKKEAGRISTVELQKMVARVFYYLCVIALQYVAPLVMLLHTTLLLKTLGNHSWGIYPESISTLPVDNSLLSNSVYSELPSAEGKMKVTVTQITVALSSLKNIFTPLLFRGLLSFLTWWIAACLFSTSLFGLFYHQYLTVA
UniProt Q969X6, sequence (Q969X6 whole entry, looked up): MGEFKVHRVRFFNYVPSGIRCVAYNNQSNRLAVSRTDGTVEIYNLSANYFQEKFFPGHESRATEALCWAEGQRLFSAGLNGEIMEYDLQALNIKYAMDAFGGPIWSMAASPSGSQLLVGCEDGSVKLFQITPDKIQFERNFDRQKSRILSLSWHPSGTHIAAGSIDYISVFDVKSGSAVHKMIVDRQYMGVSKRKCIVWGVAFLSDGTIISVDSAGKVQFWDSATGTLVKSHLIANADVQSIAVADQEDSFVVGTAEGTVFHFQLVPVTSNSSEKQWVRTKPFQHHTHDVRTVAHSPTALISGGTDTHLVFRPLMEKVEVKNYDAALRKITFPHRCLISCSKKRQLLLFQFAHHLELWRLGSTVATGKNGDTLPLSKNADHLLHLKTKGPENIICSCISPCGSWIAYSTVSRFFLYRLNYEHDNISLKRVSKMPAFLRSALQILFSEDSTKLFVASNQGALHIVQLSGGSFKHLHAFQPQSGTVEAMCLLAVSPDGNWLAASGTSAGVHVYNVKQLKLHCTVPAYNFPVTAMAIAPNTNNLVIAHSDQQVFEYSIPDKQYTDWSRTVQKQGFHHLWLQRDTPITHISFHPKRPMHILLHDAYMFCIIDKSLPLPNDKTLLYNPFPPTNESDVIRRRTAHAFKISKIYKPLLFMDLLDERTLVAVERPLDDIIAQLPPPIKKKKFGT
UniProt Q5R3I4, sequence (Q5R3I4 whole entry, looked up): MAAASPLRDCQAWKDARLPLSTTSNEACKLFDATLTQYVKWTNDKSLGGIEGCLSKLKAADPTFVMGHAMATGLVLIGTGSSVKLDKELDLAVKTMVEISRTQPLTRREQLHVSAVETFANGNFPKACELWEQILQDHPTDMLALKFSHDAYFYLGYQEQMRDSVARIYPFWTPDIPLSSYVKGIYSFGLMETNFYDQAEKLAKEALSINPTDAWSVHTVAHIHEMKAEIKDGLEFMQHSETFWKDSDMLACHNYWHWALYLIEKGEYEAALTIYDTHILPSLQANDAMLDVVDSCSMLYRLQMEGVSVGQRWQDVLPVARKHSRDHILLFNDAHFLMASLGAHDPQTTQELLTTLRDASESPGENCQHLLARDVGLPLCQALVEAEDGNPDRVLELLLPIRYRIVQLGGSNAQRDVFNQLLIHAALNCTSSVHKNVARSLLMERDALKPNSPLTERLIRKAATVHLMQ

Target	log2 fold change [1]	log2 fold change [2]	log2 fold change [3]	log2 fold change [4]	log2 fold change (Nexturastat A)	log2 fold change (vemurafenib)	log2 fold change [5]	log2 fold change [6]	log2 fold change (givinostat)	log2 fold change (barasertib)	log2 fold change [7]	log2 fold change (volasertib)	log2 fold change [8]	log2 fold change (epoxomicin)	log2 fold change [9]	log2 fold change [10]	log2 fold change [11]	log2 fold change (rosiglitazone)	log2 fold change [12]	log2 fold change [13]
UXT isoform 2 (UniProt Q9UBK9)	0.008	0.003	0.039	-0.074	0.904 (active)	-0.023	-0.013	0.041	0.211	0.022	0.082	0.128	0.05	-0.038	-0.294	-0.248	0.015	0.022	-0.052	-0.126
TTC38 (UniProt Q5R3I4)	-0.039	0.405	0.127	0.019	1.05 (active)	0.031	0.012	0.141	0.938 (active)	0.023	0.076	0.253	0.041	0.012	-0.017	-0.05	0.136	-0.015	-0.049	-0.039
WASHC2C, A0A096LPC5	-0.059	0.062	-0.107	-0.041	0	0.039	-0.206	-0.101	-0.012	-0.037	0.034	-0.111	-0.03	-0.016	0.063	-0.132	0.012	0.067	0.142	-0.507 (active)
TTI1 (UniProt O43156)	0.147	-0.027	0.086	-0.026	0.02	0.082	0.095	-0.016	0.135	0.068	-0.208	-0.431 (active)	0.08	-0.024	-0.083	-0.038	0.048	0.04	0.134	-0.134
TRAPPC3 (UniProt O43617)	0	0.023	0.061	0.042	-0.218 (active)	0.023	0.01	-0.006	-0.051	0.025	-0.019	-0.118	-0.02	-0.029	0.047	0.04	-0.016	-0.022	-0.051	-0.059
TMTC3 (UniProt Q6ZXV5)	-0.05	-0.009	0.019	0.007	0.067	-0.052	0.013	-0.013	-0.032	0.032	-0.074	-0.118	0.023	0.001	0.001	0.038	-0.045	0.03	-0.014	-0.034
VPS18 (UniProt Q9P253)	0.051	-0.025	-0.029	-0.004	0.04	0.017	0.017	0.004	0.035	0.088	-0.22	-0.398 (active)	0.086	-0.019	-0.009	-0.059	0.046	0.042	0.005	-0.231
TRAPPC2L (UniProt Q9UL33)	0	-0.135	0.133	0.045	0.003	0.076	0.11	0.055	-0.123	0.05	-0.109	-0.065	0.008	0.06	-0.076	-0.042	0.128	0.053	0.007	0.001
WASHC3 (UniProt Q9Y3C0)	0.011	0.015	0.049	-0.008	-0.051	0.005	-0.006	-0.08	0.004	0.017	-0.015	-0.066	-0.058	0.067	-0.025	0.007	-0.002	0.026	-0.03	-0.245 (active)
VTI1A (UniProt Q96AJ9)	-0.039	0.015	0.011	0.095	-0.023	-0.014	-0.035	0.052	-0.013	-0.009	0.051	-0.002	-0.026	0.006	0.039	0.068	0.028	-0.017	0.01	-0.219 (active)
TMEM161B (UniProt Q8NDZ6)	0.003	-0.012	0.026	0.008	-0.063	0.079	0.053	0.012	0.032	-0.037	-0.028	-0.038	0.062	0.058	0.01	0.02	0.079	0.028	-0.068	-0.186
TMEM161A (UniProt Q9NX61)	-0.045	0.12	0.014	-0.012	-0.059	0.045	0.225	-0.048	0.024	-0.017	0.033	-0.477 (active)	-0.08	0.049	0.034	0.014	-0.009	0.088	-0.026	-0.265
USP34 (UniProt Q70CQ2)	-0.02	-0.094	0.077	0	-0.12	0.08	0.032	0.052	0.094	0.069	-0.215	-0.455 (active)	-0.023	0.02	-0.027	-0.043	0.014	0.065	0.015	-0.201
UTP4 (UniProt Q969X6)	-0.036	0.029	0.009	-0.007	-0.06	-0.028	-0.021	-0.019	-0.033	-0.005	0.032	0.006	-0.017	-0.02	0.001	0.043	-0.036	-0.006	-0.061	0.233 (active)
TMEM223 (UniProt A0PJW6)	0.034	-0.001	-0.026	0.058	-0.13	0.084	0.055	-0.128	0.002	0.041	-0.004	0.043	0.035	-0.01	-0.009	0.022	-0.015	0.032	-0.022	-0.271 (active)
TRIP10 (UniProt Q15642)	0.003	-0.026	-0.009	-0.045	0.139	0.08	0.026	-0.012	-0.058	0.015	-0.024	-0.11	0.047	0.034	-0.051	-0.051	0.04	0	-0.036	-0.056
